Where “and” joins values, the source holds several entries; their conditions need not be identical. Identical values can stand only once. Inconclusive results are not listed. Entries that show only a call come without a potency. Some compounds were tested as several samples or in several runs, with calls that do not always agree. Calls of active or inactive are those of the source. Calls come from the whole dose curve; as a rule, active = well fitted cell-killing curve with a large enough effect in the repeat runs; inconclusive = weak or mixed curves, or effect the other way; inactive = flat fitted curve, though single readings scatter.

Consider 40 compounds from PubChem BioAssay (Tox21).
Potency is the fitted concentration of half-maximal effect.

This assay can be described thus: qHTS RealTime-Glo MT Cell Viability Assay in HEK293 cells - 16 hour (AID 1224872). For activity change, negative = cytotoxicity: top concentration of the series differs between compounds. Note: nearly all actives have a fitted effect of over 50% in size. The note with it: RealTime-Glo luminescence; series mostly up to 76.8 µM; activity change, negative = cytotoxicity: at the top concentration. The text has this: National Center for Advancing Translational Sciences [NCATS]
NIH Chemical Genomics Center [NCGC]
U.S. Environmental Protection Agency [EPA]
National Institutes of Environmental Health Sciences [NIEHS]
National Toxicology Program [NTP]
U.S. Food and Drug Administration [FDA]
Measure of cell viability is critical in the cell-base assay. Analysis of cell viability is necessary for the characterization of cell responses to cytotoxic drugs and environmental stress. A RealTime-Glo MT Cell Viability Assay to monitor cell viability in real time of continues cell culture during 40 hours of compound treatment was used to screen Tox21 10K library compounds in Hek293 cells. The RealTime-Glo MT Cell Viability Assay is a nonlytic, homogeneous, bioluminescent method to measure cell viability in real time using a simple, plate-based method. The assay involves adding NanoLuc luciferase and a cell-permeant prosubstrate to cells in culture. Viable cells reduce the proprietary prosubstrate to generate a substrate for NanoLuc luciferase. This substrate diffuses from cells into the surrounding culture medium, where it is rapidly used by the NanoLuc Enzyme to produce a luminescent signal. The signal correlates with the number of viable cells, making the assay well suited for cytotoxicity studies.
Tox21 Assay Protocol Summary:
The mixture of Hek293 cell suspension and reagents were dispensed at 600cells/6 ul/well in 1536-well tissue culture treated black solid bottom plates using a Multidrop dispenser. After the assay plates were incubated at a 37 C/5% CO2 incubator for 5 hours, 23 nL of compounds dissolved in DMSO, positive and negative controls was transferred to the assay plate by a pintool work station. The plates were incubated at 37 C for 40 hours. The luminescence intensity were measured at 0h, 8h, 16h, 24h, 32h and 40h time points using ViewLux plate reader during compound treatment.
On the technique in general: Quantitative high-throughput screening tests each substance at several concentrations.
Regarding `FC(F)(F)C(Cl)Br` (stereo not given), the Potency entry is “inactive”.

For the compound `CC(C)(C)c1cccc(C(C)(C)C)c1O`, the Potency is 38 µM (active) and inactive.

For the compound `Cc1ccc(/C(=C\CN2CCCC2)c2ccccn2)cc1`, the “activity change, negative = cytotoxicity” value was -1.31% [at 35.3 µM] (inactive).

`CC(=O)Nc1ccc2c(c1)Cc1cc(NC(C)=O)ccc1-2`: the Potency entry is “inactive”.

Consider `O=C1OC2(c3ccccc31)c1cc(I)c(O)c(I)c1Oc1c2cc(I)c(O)c1I`, for which the Potency was 49.1 µM (active) and inactive.

For the compound `CCC/C=C/C=O`, the Potency result is “inactive”.

`C=CCCCCCCCCCC`: the Potency entry is “inactive”.

Take `COC(=O)CC(=O)OC`: the Potency result is “inactive”.

`OCCNCCO`: the Potency result was “inactive”.

Regarding `Cc1ccc2c(c1)C(=O)OC2=O`, the Potency entry was “inactive”.

For `Nc1cc([N+](=O)[O-])ccc1C(=O)O`, the Potency entry was “inactive”.

In the case of `CNC[C@H](O)c1ccc(O)c(O)c1`, the Potency entry was “inactive”.

Regarding `Brc1nc2ccccc2s1`, the Potency result was “inactive”.

For `C1CN(SSN2CCOCC2)CCO1`, the “activity change, negative = cytotoxicity” value was -16.7% (inactive).

Consider `CCCCCCCCCCC(CO)CCCCCCCC` (stereo not given), for which the Potency entry was “inactive”.

With `O=C(O)CCCCCCCCCCCC(=O)O`, the Potency result was “inactive”.

On to `C=CC(C)(O)CCC=C(C)C` (stereo not given), for which the Potency entry was “inactive”.

For the compound `Oc1c(Cl)ccc(Cl)c1Cl`, the Potency entry is “inactive”.

In the case of `Nc1ccc(O)c(N)c1`, the “activity change, negative = cytotoxicity” value is -20.8% (inactive).

For `NCCOCCO`, the Potency entry was “inactive”.

Take `CN(C)CCCN1c2ccccc2Sc2ccc(Cl)cc21`: the Potency was 30.9 µM (active) and 21.3 µM (active).

Turning to `CC1(C)O[C@@H]2C[C@H]3[C@@H]4C[C@H](F)C5=CC(=O)C=C[C@]5(C)[C@@]4(F)[C@@H](O)C[C@]3(C)[C@]2(C(=O)CO)O1`, the Potency entry is “inactive”.

For the compound `CCc1cccc2c3c([nH]c12)C(CC)(CC(=O)O)OCC3` (stereo not given), the Potency entry was “inactive”.

Consider `C=CCOC(=O)C(=C)C`, for which the Potency result is “inactive”.

Regarding `NCCN`, the Potency entry was “inactive”.

For `Nc1ccc2c(c1)C(=O)c1ccccc1C2=O`, the Potency result was “inactive”.

In the case of `C=C[C@@]1(C)CC(=O)[C@]2(O)[C@@]3(C)[C@@H](O)CCC(C)(C)[C@@H]3[C@H](O)[C@H](OC(C)=O)[C@@]2(C)O1`, the “activity change, negative = cytotoxicity” value was -16.6% [at 35.3 µM] (inactive).

Take `CC(=O)Oc1c(C)c(C)c2c(c1C)CC[C@@](C)(CCC[C@H](C)CCC[C@H](C)CCCC(C)C)O2`: the Potency result was “inactive”.

For the compound `Nc1ccc(N)c(Cl)c1`, the Potency is 48.9 µM (active).

On to `IC(I)I`, for which the Potency entry was “inactive”.

On to `C1COCCN1`, for which the Potency result is “inactive”.

On to `CCCCCCCC/C=C\CCCCCCCC(=O)O`, for which the Potency entry was “inactive”.

For the compound `CN(Cc1cnc2nc(N)nc(N)c2n1)c1ccc(C(=O)N[C@@H](CCC(=O)O)C(=O)O)cc1`, the Potency entry is “inactive”.

On to `CCCOCCO`, for which the Potency entry is “inactive”.

`CCO[Si](CCCNC(N)=O)(OCC)OCC`: the Potency result was “inactive”.

`Cc1ccc(C)c(O)c1`: the Potency result is “inactive”.

Turning to `COc1ccc(C(=O)c2ccccc2O)c(O)c1`, the “activity change, negative = cytotoxicity” value is -3.43% [at 35.3 µM] (inactive).

For the compound `c1ccc2c(c1)[nH]c1ccccc12`, the Potency entry is “inactive”.

Turning to `Cc1ccc(S(=O)(=O)O)cc1C`, the Potency result is “inactive”.

For the compound `Nc1cc(Cl)c(N)c(Cl)c1`, the Potency result was “inactive”.
